Values joined by “and” are separate entries in the source; they are usually repeats but may differ in a detail not shown here. Equal entries are not always repeated. Active and inactive are the calls of the source.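 How the source made its calls: active means inhibition at or above 50% relative to wild type and mutant plate controls; inactive means inhibition below 50%.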
assay: inhibitors of Chlamydomonas gravitaxis, primary screen, whole organism, Chlamydomonas reinhardtii, WT vs cilia-less mutant, absorbance, 96-well (AID 463189); details: OD600 absorbance, 2 days, at 10 µM, stronger effect = higher value;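 further: 0% = wild type cc124 cells in DMSO and 100% = ciliumless bld1 mutant cells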

Row | SMILES | inhibition
1 | CCCC(=O)NCCc1c2n(c3ccc(OC)cc13)Cc1ccccc1-2 | -1.81% (inactive)
2 | CCCCCCC/C=C\CCCCCCCCC(=O)O | 9.07% (inactive)
3 | CCCC[C@@]1(C2CCCC2)Cc2cc(OCC(=O)O)c(Cl)c(Cl)c2C1=O | 4.57% (inactive)
4 | OC[C@H]1NC[C@@H](O)[C@@H]1O | -9.59% (inactive)
5 | C=CC(N)CCC(=O)O (stereo not given) | -6.67% (inactive)
6 | Cc1[nH]c(=O)c(C#N)cc1-c1ccncc1 | 8.79% (inactive)
7 | CCCCOC(=O)NS(=O)(=O)c1sc(CC(C)C)cc1-c1ccc(Cn2c(CC)nc3c(C)cc(C)nc32)cc1 | 10.7% (inactive)
8 | OC[C@H]1O[C@@H](n2cnc3c(NC4CCCC4)ncnc32)C(O)[C@H]1O (stereo not given in full) | 2.66% (inactive)
9 | C[C@H](Cc1ccc(O)c(O)c1)[C@@H](C)Cc1ccc(O)c(O)c1 | -6.71% (inactive)
10 | C#C[C@]1(O)CC[C@H]2[C@@H]3CCC4=Cc5oncc5CC4(C)[C@H]3CCC21C (stereo not given in full) | 4.97% (inactive)
11 | NCCCCCCNS(=O)(=O)c1cccc2c(Cl)cccc12 | 7.85% (inactive)
12 | O=C1Nc2ccc(I)cc2/C1=C/c1cc(Br)c(O)c(Br)c1 | -6.77% (inactive)
13 | Clc1ccc(N2CCN(Cc3c[nH]c4ncccc34)CC2)cc1 | 5.9% (inactive)
14 | CCCCCCCCCCCCCCCCCCNC(=O)OCC(COP(=O)([O-])OCC[n+]1ccsc1)OC (stereo not given) | 7% (inactive)
15 | CCNC(=O)C1OC(n2cnc3c(NCc4ccccc4)ncnc32)C(O)C1O (stereo not given) | -0.03% (inactive)
16 | COc1cc(=O)n(C)c2c(OCC(O)C(C)(C)O)cccc12 (stereo not given) | -8.37% (inactive)
17 | CC(=O)OCC1=C(C(=O)O)N2C(=O)[C@@H](NC(=O)CSc3ccncc3)[C@H]2SC1 | 6.67% (inactive)
18 | CCCCCCCCCCC/C=C\C(C)(C)/C=C\CCCC(=O)O | -1.7% (inactive)
19 | O=C(Nc1cc(C(=O)Nc2ccc(S(=O)(=O)O)cc2S(=O)(=O)O)cc(C(=O)Nc2ccc(S(=O)(=O)O)cc2S(=O)(=O)O)c1)Nc1cc(C(=O)Nc2ccc(S(=O)(=O)O)cc2S(=O)(=O)O)cc(C(=O)Nc2ccc(S(=O)(=O)O)cc2S(=O)(=O)O)c1 | 10.7% (inactive)
20 | NCCS(=O)(=O)O | 8.8% (inactive)

Row | SMILES | inhibition
21 | CC(C)(C)[C@]1(O)CCN2C[C@H]3c4ccccc4CCc4cccc(c43)[C@@H]2C1 | 3.49% (inactive) and -7.42% (inactive)
22 | O=C(O)/C(=C/c1c(C(=O)O)[nH]c2cc(Cl)cc(Cl)c12)c1ccccc1 | -3.38% (inactive)
23 | O[Si](CCCN1CCCCC1)(c1ccc(F)cc1)C1CCCCC1 (stereo not given) | -1.85% (inactive)
24 | O=[N+]([O-])c1cccc2c(Br)[nH]nc12 | 136% (active)
25 | Nc1ccc(N2C(=O)c3ccccc3C2=O)c(Cl)c1 | -0.463% (inactive)
26 | Cc1cc(C)c(/C=C2\C(=O)Nc3ccccc32)[nH]1 | 25.9% (inactive)
27 | CC(=O)N[C@@H](Cc1c[nH]c2ccccc12)C(=O)OCc1cc(C(F)(F)F)cc(C(F)(F)F)c1 | -0.535% (inactive)
28 | c1ccc([C@H]2CN3CCSC3=N2)cc1 | -1.39% (inactive)
29 | NCC(O)c1ccc(O)c(O)c1 (stereo not given) | -2.37% (inactive)
30 | CC#CCOC(=O)c1c(C)nc2sc3c(c2c1N)CCC(O)C3 (stereo not given) | 11.7% (inactive)
31 | CC(=O)SCC[N+](C)(C)C | -2.92% (inactive)
32 | O=C1Cc2c([nH]c3ccc(Br)cc23)-c2ccccc2N1 | -1.32% (inactive)
33 | O=C(O)CN(CCN(CC(=O)O)CC(=O)O)CCN(CC(=O)O)CC(=O)O | 6.57% (inactive)
34 | c1cnc(N2CCN(Cc3ccc4c(c3)OCO4)CC2)nc1 | 0.952% (inactive)
35 | C[C@](N)(Cc1ccc(O)c(O)c1)C(=O)O | 5.26% (inactive)
36 | NCCCCCCCCCCN | 2.72% (inactive)
37 | OCCN1CCN(CC/C=C2/c3ccccc3Sc3ccc(C(F)(F)F)cc32)CC1 | 15.6% (inactive)
38 | Cc1nc(N=Nc2ccc(C(=O)O)cc2)c(COP(=O)(O)O)c(C=O)c1O | 8.14% (inactive)
39 | COC(=O)[C@@H](N)Cc1ccc(O)c(O)c1 | -3.44% (inactive)
40 | Cn1c(=O)c2[nH]c(-c3ccccc3)nc2n(C)c1=O | -0.378% (inactive)
